# Screens (PubChem)
# Compounds with a hit are over-represented: about 10% of the library has one in this group of screens.
# ALDH1A1 block – blocks purified human ALDH1A1 activity; P00352; Purified ALDH1A1, NADH fluorescence, propionaldehyde substrate; Potency, µM (highest dose often 75.3 µM), without a hit: at the highest dose activity, negative = inhibition, usual class: inhibitors; hit rate 7.3% among 220,000; active means well fitted inhibition curve with a large enough effect, not every such curve was filed as active; inconclusive means small, poorly fitted or top-dose-only effect, or another doubt; inactive means no such curve, though single readings can be large or run the other way;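 further: potency means the concentration at half of the fitted maximal effect; plate controls were no enzyme wells and a reference inhibitor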
# 12-hLO inh – blocks human 12-lipoxygenase activity | P18054 | purified 12-hLO, xylenol orange hydroperoxide absorbance | Potency, µM (top dose mostly 57.1 µM), for the others: at the highest dose activity change, negative = inhibition, actives largely listed as inhibitors | hit rate 0.12% among 150,000; further: potency means the concentration at half of the fitted maximal effect; nearly all actives have a fitted effect of over 55% in size
#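 Purified human 12hLO (150 nM), preincubated 15 min with compound, then 40 uM arachidonic acid for 30 min, room temperature, Hepes pH 7.0 with 0.01% Triton X-100. Hydroperoxide detected by ferrous iron/xylenol orange; 573/405 nm absorbance ratio gives reaction progress.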
# PNC inhibitor – perinucleolar compartment assembly inhibition; PC3M PTB-GFP, PNC prevalence imaging, 16 h; stronger effect = lower value; activity change (PNC), negative = inhibition, % at 10 µM; hit rate 3.1% among 140,000;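 active means readout at or below -70, meaning at least 70% loss of cells showing the perinucleolar compartment, a nuclear body marking cancer cells; inconclusive means readout between -30 and a set limit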;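 further: plate controls were DMSO wells for no effect and camptothecin positive control wells for full effect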
#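 Read-out is percentage of cells bearing a perinucleolar compartment, from automated 20x imaging of fixed, Hoechst-stained PC3M PTB-GFP cells. Cells were seeded 4 h, then exposed 16 h to compound (23 nl of library stock) in duplicate plates.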
# GLA inh pH 4.5 – blocks human alpha-galactosidase A at pH 4.5 | purified enzyme, 4-MU-alpha-Gal fluorescence, pH 4.5 | activity change, negative = inhibition, % at 105 µM | P06280 | 230,000 tested, under 10 active;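 further: 0% = full activity with enzyme and -100% = basal without enzyme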
# Target sequence (P06280 whole entry, looked up): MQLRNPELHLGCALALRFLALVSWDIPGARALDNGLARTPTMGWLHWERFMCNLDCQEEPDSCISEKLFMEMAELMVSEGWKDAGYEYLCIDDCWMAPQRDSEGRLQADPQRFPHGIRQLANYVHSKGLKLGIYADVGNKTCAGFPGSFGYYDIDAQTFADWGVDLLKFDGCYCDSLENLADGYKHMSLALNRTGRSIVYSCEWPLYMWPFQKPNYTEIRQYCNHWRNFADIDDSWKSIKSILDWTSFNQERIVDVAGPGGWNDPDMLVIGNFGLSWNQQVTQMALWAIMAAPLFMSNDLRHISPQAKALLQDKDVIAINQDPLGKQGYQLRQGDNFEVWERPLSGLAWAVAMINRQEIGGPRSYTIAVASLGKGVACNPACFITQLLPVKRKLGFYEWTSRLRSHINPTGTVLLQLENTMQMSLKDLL
# HPGD block – blocks human HPGD enzyme activity; P15428; Potency, µM, for inactives: top-dose activity change, negative = inhibition, actives largely listed as inhibitors; purified HPGD, NADH fluorescence kinetic, PGE2 substrate; hit rate 4.3% among 150,000; AID 894; active means well fitted inhibition curve with a large enough effect, not every such curve was filed as active; inconclusive means small, poorly fitted or top-dose-only effect, or another doubt; inactive means no such curve, though single readings can be large or run the other way; further: potency means the concentration at half of the fitted maximal effect
#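 NADH formation kinetics: reaction with 30 uM PGE2 and 1 mM NAD+ (final), 20 nM enzyme, Tris-HCl pH 8 with Tween 20, after 15 min compound preincubation at room temperature. Fluorescence change, last versus first of five reads.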
# GLA spleen mod – inhibits or activates alpha-galactosidase in human spleen homogenate | P06280 | Potency, µM (top dose mostly 80 µM), inactives show at the top dose activity change, negative = inhibition, usual class: inhibitors | human spleen homogenate, 4MU-alpha-Gal fluorescence, 40 min | hit rate 0.008% among 240,000;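 further: potency means the concentration at half of the fitted maximal effect; 0% = enzyme with vehicle and -100% = no enzyme basal signal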
#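 Spleen homogenate 1 ug + cpd (titration) + 4-MU-alpha-D-galactopyranoside 1 mM; 37C 40 min; 50 mM citrate/phosphate pH 5.0, 0.01% Tween-20; stop pH 10; fluorescence 365/440; AC50 via Hill.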
# Active calls of the source: *; ? = inconclusive; · = not tested or not shown; [ ] = another dose, or the depositor's remark. Unless noted, the call rests on the fitted dose curve; in most records, active means well fitted curve in the direction sought with a large enough effect; inconclusive means small, poorly fitted or top-dose-only effect, or another doubt; inactive means no such curve, though single readings can be large; an effect the other way counts as inactive or inconclusive. Unless noted, on the % scale 0 is the no-effect control and ±100 the full control effect.
SMILES,ALDH1A1 block,12-hLO inh,PNC inhibitor,GLA inh pH 4.5,HPGD block,GLA spleen mod
CCN(CC)S(=O)(=O)c1cc(NS(=O)(=O)c2cccc(Cl)c2Cl)ccc1C,7.94µM*,-3.6%,45.6,-8.9,5.6%,-8.3%
CCc1ccc2oc(C(=O)NCc3ccncc3)c(C)c2c1,?,1.9%,?,-3.2,?,-3.3%
CC1CCN(C(=S)c2ccc3c(c2)OCO3)CC1,?,-16.0%,8.3,0.4,28.2µM*,-1.5%
C=C/C(=C\C)C[C@@H](CC(=O)N[C@@H](CCC(=O)O)CC(=O)O)NC(=O)[C@@H]1CNCC[C@H]1NC(=O)C[C@@H](NC(=O)C[C@H](Cc1ccccc1)NC(=O)[C@@H]1CCCC[C@H]1N)C(C)C,8.4%,5.2%,·,-0.1,-4.9%,-5.9%
CCOc1ccccc1C1C(C#N)=C(N)SC(N)=C1C#N,5.2%,-23.9%,3.6,-5.0,-16.6%,2.2%
COC(=O)/C=C\c1cc(O)ccc1O,?,-8.6%,·,-21.6,2.24µM*,5.7%
Cc1cc2ccccc2c[n+]1CC(O)C[n+]1cc2ccccc2cc1C,0.2%[13.5 µM],8.7%[11.4 µM],·,·,-12.9%,·
CCNc1ncc2nc(-c3ccc(OC)cc3)c(=O)n(Cc3cccs3)c2n1,?,·,·,·,·,24.6%
S=C(NCC1CCCO1)N1CCN(c2ccccc2)CC1 (configuration not stated),-5.5%,·,·,-2.9,·,6.1%
Cc1c(NC2=NC(C)(C)Cc3ccccc32)c(=O)n(-c2ccccc2)n1C,7.6%,6.0%,-88.5*,-6.8,-6.5%,-3.9%
CCc1cc(SC#N)cc(C)c1NC(=O)CCl,-4.0%,1.3%,28.8,2.8,15.8µM*,-0.7%
COc1ccccc1NC(=O)C(C)Sc1nnnn1C (configuration not stated),8.91µM*,-3.2%,-19.5,-15.0,-4.3%,-6.9%
CCC(=O)OCCNc1cc(Sc2nc3ccccc3s2)c2nonc2c1[N+](=O)[O-],8.91µM*,0.4%,16.0,-2.3,3.16µM*,3.6%
CCn1c2ccccc2c2nc3cc(S(=O)(=O)N4CCOCC4)ccc3nc21,1µM*,-17.9%,?,-2.7,2µM*,-11.9%
Cc1cc2c(=O)n(Cc3ccco3)c(SCC(=O)N3CCCc4ccccc43)nc2s1,11.2µM*,-5.4%,-5.2,-7.0,-11.6%,0.3%
C=CCOC(=O)C1=C(C)NC(=O)NC1/C=C/c1ccccc1 (configuration not stated),-0.5%,0.4%,-12.7,6.4,-3.7%,3.6%
O=C(/C=C/c1ccc([N+](=O)[O-])s1)N1CCCCC1,28.2µM*,·,·,-11.1,·,0.6%
COc1ccccc1N=C1SC(C(=O)Nc2ccc(F)cc2)CC(=O)N1C (configuration not stated),8.4%,-0.7%,-100.0*,-3.3,-6.4%,-0.8%
CC(C)(C)c1ccc(S(=O)(=O)N2CCCCC2C(=O)NCc2ccccn2)cc1 (configuration not stated),3.98µM*,-5.1%,?,-6.5,-14.1%,?
CCCOc1ccc(N2C(=O)C3ON(c4ccccc4)C(c4ccc(O)c(OC)c4)C3C2=O)cc1 (configuration not stated),31.6µM*,-4.9%,?,-1.6,-2.4%,-0.7%
COc1ccccc1Cn1c(=S)[nH]c2cc(C(=O)NCCN3CCOCC3)ccc2c1=O,20µM*,-23.6%,?,4.5,·,-7.7%
COc1ccc(/C=C/C(=O)c2cccs2)c(OC)c1,?,-1.5%,·,-8.8,?,-4.1%
CC1CCc2c(sc(NC(=S)NC(=O)c3ccccc3)c2C#N)C1 (configuration not stated),·,·,·,-2.0,·,9.8%
Cc1ccc(C)c(S(=O)(=O)NCc2ccc(C(=O)N3CC(C)OC(C)C3)cc2)c1 (configuration not stated),1.4%,5.2%,44.7,0.5,-27.0%,-3.5%
CC1CC(C)CN(CCOCCSc2ccc(Cl)cc2)C1 (configuration not stated),-0.3%,·,·,-6.0,·,-1.1%
SMILES,ALDH1A1 block,12-hLO inh,PNC inhibitor,GLA inh pH 4.5,HPGD block,GLA spleen mod
CC1(NC(=O)COc2ccccc2-c2ccccc2)CCS(=O)(=O)C1 (configuration not stated),-6.8%,3.3%,-95.8*,0.3,-3.6%,0.9%
COc1ccc(NC(=S)NC2CCCCC2)cn1,-9.3%,·,·,-8.6,·,2.4%
COc1ccc(CNC(=O)CCC(=O)N2CCN(S(=O)(=O)c3ccc(Cl)cc3)CC2)cc1,?,·,·,1.7,·,-0.5%
COc1ccc(NC(=O)/C(=C/c2ccc3c(c2)OCO3)NC(C)=O)cc1,4.3%,-2.9%,-27.8,5.9,-19.1%,0.5%
O=C(Cn1c(=O)n(Cc2ccco2)c(=O)c2c3c(sc21)CCCCC3)Nc1ccccc1,7.08µM*,?,6.2,-28.6,?,-5.8%
CCSc1nnc(NC(=O)CCc2ccc(OC)cc2)s1,?,2.1%,58.5,6.3,-10.3%,-3.6%
C=CCC(C)(O)c1ccccc1 (configuration not stated),4.0%,·,·,0.9,-13.9%,-7.4%
CCCS(=O)(=O)N1CCCC(C(=O)NC2CCCC(C)C2C)C1 (configuration not stated),-3.8%,5.2%,-82.0*,8.1,-5.9%,17.4%
Cc1ccc(S(=O)(=O)NCC23C=CC(O2)C2C(=O)N(c4ccccc4)C(=O)C23)cc1 (configuration not stated),3.55µM*,-4.6%,8.6,3.3,?,7.5%
O=C(c1ccc2c(c1)OCO2)[C@@H]1[C@@H]2C(=O)N(C3CCCCC3)C(=O)[C@@H]2C2c3ccccc3C=CN21 (some centres not stated),3.55µM*,-24.3%,-1.4,-1.1,-14.1%,1.0%
CCN(CC)S(=O)(=O)c1ccc(C)c(NC(=S)Nc2cccc(S(=O)(=O)N3CCCCCC3)c2)c1,?,?,?,0.6,-19.2%,1.3%
CCCc1nc2ccccc2c(C(=O)OC(C)C(=O)NCc2ccc3c(c2)OCO3)c1CC (configuration not stated),4.47µM*,-0.6%,?,-8.4,-20.7%,-3.4%
Cc1ccc(-n2c(C)cc(/C=N/NC(=O)CC3(C)OCCO3)c2C)c(C)c1,14.1µM*,0.3%,-25.1,7.0,-20.5%,-4.9%
